Assay in all cases: PBM binding z-score (relative to random genomic background probes); higher = stronger binding; sequences stand for … in GC…GCGATTGACAGCGTAGAATGAAGG
Test [1] deals with FXR:RXRa (NR concentration 270 nM, RXRa partner concentration 90 nM). In a few lines: (§1)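 Each nuclear receptor dimer, without ligand, was incubated for 1 h on custom Agilent 4×180K protein-binding microarrays. Binding was detected with antibodies against each partner (one per run), and scanned fluorescence was regression-normalized. The binding z-scores are referenced to random human genomic background probes.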

Test [2] relates to LXRa:RXRa (NR concentration 270 nM, RXRa partner concentration 90 nM). The method in brief:
as §1

Test [3] has as its system LXRa homodimer (NR concentration 270 nM). In a few lines: as §1
Test [4] relates to LXRb:RXRa (NR concentration 270 nM, RXRa partner concentration 90 nM). In a few lines:
as §1

Test [5] relates to LXRb homodimer (NR concentration 270 nM). The method in brief:
as §1

For test [6], the system named is PPARa:RXRa (NR concentration 270 nM, RXRa partner concentration 90 nM). The method in brief: as §1
The subject of test [7] is PPARg:RXRa (NR concentration 180 nM, RXRa partner concentration 90 nM). The method in brief: as §1
The subject of test [8] is PPARg:RXRa 270nM:90nM, anti-RXR (NR concentration 270 nM, RXRa partner concentration 90 nM). The method in brief: as §1
Test [9] deals with PPARg:RXRa 30nM:10nM, anti-RXR (NR concentration 30 nM, RXRa partner concentration 10 nM). In a few lines: as §1
Test [10] concerns PPARg:RXRa 90nM:30nM, anti-RXR (NR concentration 90 nM, RXRa partner concentration 30 nM). The method in brief:
as §1

Test [11] relates to PPARg:RXRa DBDmut IVT, anti-RXR (DBD mutation: RXRa K156A/R161A, NR concentration 270 nM, RXRa partner concentration 90 nM). The method in brief: as §1
Test [12] has as its system PPARg:RXRa IVT, anti-PPARg (NR concentration 270 nM, RXRa partner concentration 90 nM). In a few lines:
as §1

For test [13], the system named is PPARg DBDmut:RXRa IVT, anti-PPARg (DBD mutation: PPARg1 K132A/R137A, NR concentration 270 nM, RXRa partner concentration 90 nM). The method in brief:
as §1

The test system of test [14] is PPARg DBDmut IVT, anti-PPARg (DBD mutation: PPARg1 K132A/R137A, NR concentration 270 nM). In a few lines:
as §1

The test system of test [15] is PPARg homodimer (NR concentration 180 nM). In a few lines: as §1
Test [16] has as its system PXR:RXRa (NR concentration 270 nM, RXRa partner concentration 90 nM). The method in brief: as §1
Test [17] concerns PXR homodimer (NR concentration 270 nM). The method in brief:
as §1

Test [18] deals with RARa:RXR (NR concentration 270 nM, RXRa partner concentration 90 nM). The method in brief: as §1
Test [19] has as its system RARa homodimer (NR concentration 270 nM). The method in brief:
as §1

Test [20] relates to RARb:RXRa (NR concentration 270 nM, RXRa partner concentration 90 nM). The method in brief:
as §1

In the case of ATCTCTAGGTAAAGTTCAGTTAAAGATCGATAGA, the PBM binding z-score came out at 1.31 in test [1]; 2.28 in [2]; 1.98 in test [3]; 1.67 in [4]; 1.22 in [5]; 2.39 in test [6]. The PBM binding z-score was found to be 3.27 in [7]; 4.32 in test [8]; 2.38 in test [9]; 3.95 in test [10]; 2.25 in test [11]; 2.63 in test [12]. Also, the PBM binding z-score in test [13] was determined as 1.03; in [14] it was 0.905; in test [15] it was 2.02; in test [16], 2.33; in test [17], 1.72; in [18], 1.81. For the same sequence, the PBM binding z-score worked out at 1.83 in [19] and 2.78 in [20].
With ATCGCTAGGTAAAGATAGTTCAGTGAATGCAAAT, the PBM binding z-score is -0.496 in test [1]; 3.12 in [2]; -0.0972 in [3]; 0.21 in test [4]; -0.672 in test [5]; -0.0926 in test [6]. Further, the PBM binding z-score in [7] is 0.0549; in test [8] it was -0.523; in test [9], -0.376; in test [10], -0.332; in test [11], -0.327; in test [12], -0.329. The PBM binding z-score in test [13] turned out to be 0.673; in test [14], 0.059; in [15], 0.116; in [16], 0.306; in [17] it was 0.193; in test [18], 0.173. The PBM binding z-score in test [19] is 0.336; in [20], 0.139.
Regarding TCATGTAGGTAATACAGGTGAAAGTCGGCATCTA, the PBM binding z-score in test [1] was 0.0966; in test [2], 0.506; in test [3] it was 0.125; in [4] it was 0.469; in [5] it was -0.485; in test [6], 1.63. For the same sequence, the PBM binding z-score in test [7] is 1.15; in test [8] it was 1.94; in [9], 2.84; in [10], 2.25; in [11], 3.86; in [12], 3.68. For the same sequence, the PBM binding z-score in [13] was 0.771; in test [14], 0.521; in test [15], 0.456; in test [16], 0.27; in test [17], -0.325; in test [18] it was 0.507. In addition, the PBM binding z-score in test [19] amounted to 0.465; in test [20] it was 0.0857.
On to ATCTCTAGTTAAAAGTTCAGTGAATCCCGAGGAT, for which the PBM binding z-score in test [1] is 0.652; in test [2], 1.49; in [3], 1.82; in test [4], 0.877; in test [5], 1.25; in test [6] it was 1.64. In addition, the PBM binding z-score in test [7] amounted to 1.4; in [8] it was 3.41; in test [9], 1.59; in test [10], 3.49; in test [11], 0.0721; in [12], 0.398. The PBM binding z-score was 0.853 in test [13]; 1.16 in [14]; 1.56 in test [15]; 1.9 in test [16]; 2 in test [17]; 1.03 in [18]. Besides, the PBM binding z-score came to 1.8 in [19] and 2.2 in test [20].
With CGACAAAGTTCAAGGTAACGTAACAGAAAGCAGC, the PBM binding z-score in test [1] is 5.84; in test [2] it was 5.54; in test [3], 1.97; in test [4], 3.29; in test [5], 0.658; in test [6], 4.63. Further, the PBM binding z-score turned out to be 3.59 in [7]; 4.67 in test [8]; 1.47 in test [9]; 3.46 in test [10]; 0.277 in [11]; 1.76 in test [12]. For the same sequence, the PBM binding z-score was determined as 0.591 in test [13]; 0.507 in test [14]; 2.08 in test [15]; 3.81 in [16]; 2.44 in test [17]; 3.27 in test [18]. For the same sequence, the PBM binding z-score in test [19] is 1.06; in test [20], 4.89.
Consider ATCGAAAGGTGGTGAGGTGAGTATACAGAAAGGC, for which the PBM binding z-score stood at 0.483 in [1]; 0.31 in [2]; 0.284 in test [3]; 0.389 in test [4]; 0.161 in [5]; 0.744 in test [6]. The PBM binding z-score in test [7] was 0.668; in [8] it was 0.261; in test [9], 0.347; in [10], 0.438; in [11] it was -0.246; in [12], 0.807. The PBM binding z-score in test [13] came out at 0.968; in test [14] it was 1.51; in [15], 0.911; in test [16] it was 0.257; in test [17] it was 0.574; in [18], 0.614. The PBM binding z-score in test [19] is 0.646; in [20] it was 0.849.

Source of the values: the supplement of paper PMC6555819.
